Data from PubChem BioAssay (EPA / NIEHS).
Inconclusive results are not listed. Activity calls are given as the source filed them. Rule for the calls: active = hit-call score of the fitted dose curve at least 0.9, where 1 is the maximum; inconclusive = response in the unintended direction; inactive = score below 0.9.

Biological target: Cytochrome P450 3A4 (Homo sapiens) (UniProt P08684)
Assay: NVS_ADME_hCYP3A4: NovaScreen (NVS) CYP450-related Enzyme Activity (ADME) Assay for human CYP3A4 (AID 2283110)
Summary of the method: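 Activity is derived from decreased fluorescence intensity relative to acetonitrile, measured 0.33 hour after dosing insect-cell-expressed CYP3A4 in a cell-free format. Screening used 10 uM in duplicate before concentration-response follow-up.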

Cytochrome P450 3A4 (Homo sapiens), sequence (P08684 whole entry, looked up): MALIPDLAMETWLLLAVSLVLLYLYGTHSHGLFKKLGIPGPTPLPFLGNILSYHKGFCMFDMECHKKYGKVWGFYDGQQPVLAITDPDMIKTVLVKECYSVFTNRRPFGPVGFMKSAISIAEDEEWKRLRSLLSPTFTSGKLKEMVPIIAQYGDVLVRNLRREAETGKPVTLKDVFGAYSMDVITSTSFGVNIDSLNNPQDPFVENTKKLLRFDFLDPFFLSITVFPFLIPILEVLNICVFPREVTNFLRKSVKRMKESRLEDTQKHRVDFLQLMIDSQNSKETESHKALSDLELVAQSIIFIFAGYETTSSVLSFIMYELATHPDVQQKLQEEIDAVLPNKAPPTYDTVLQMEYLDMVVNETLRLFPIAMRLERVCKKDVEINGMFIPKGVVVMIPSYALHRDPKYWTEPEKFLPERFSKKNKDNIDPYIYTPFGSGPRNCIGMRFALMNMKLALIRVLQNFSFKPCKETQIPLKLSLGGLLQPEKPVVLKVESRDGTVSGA

| SMILES | AC50 | outcome |
| --- | --- | --- |
| O=C(O)c1cccc(N(Cc2cccnc2)c2ccc(OC(F)F)c(OC(F)F)c2)c1 | 6.01 µM (active) |  |
| CC(C)c1cccc(C(C)C)c1N1C(=O)c2ccc(O)cc2C1=O | 13.6 µM (active) |  |
| CCN(C(=O)c1cc(C)cc(OC[C@H](C)Nc2ccncc2)c1)C(C)C | 2.87 µM (active) |  |
| Nc1ccc(Nc2ccccc2)cc1 | 7.5 µM (active) |  |
| CNS(=O)(=O)c1cc(C(=O)N2CCC(CCN3C4CCC3CC(n3c(C)nc5ccccc53)C4)(c3cccc(F)c3)CC2)c(Cl)cc1F (configuration not stated) | 4.08 µM (active) |  |
| Cn1c(=O)cc(Oc2ccc(F)cc2F)c2cnc(NCC(C)(C)O)nc21 |  | inactive |

Biological target: Cytochrome P450 2C19 (Homo sapiens) (UniProt P33261)
Assay: NVS_ADME_hCYP2C19: NovaScreen (NVS) CYP450-related Enzyme Activity (ADME) Assay for human CYP2C19 (AID 2283113);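 note: potency for inhibition seen as loss of fluorescent signal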
Summary of the method: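 Cell-free recombinant human CYP2C19 from insect cells, fluorescent substrate; activity read by fluorescence intensity 1 h after dosing. Primary screen in duplicate at 10 uM; actives retested in concentration series. Signal loss versus acetonitrile negative control.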

| SMILES | AC50 |
| --- | --- |
| O=C(O)c1cccc(N(Cc2cccnc2)c2ccc(OC(F)F)c(OC(F)F)c2)c1 | 4.98 µM (active) |
| CC(C)c1cccc(C(C)C)c1N1C(=O)c2ccc(O)cc2C1=O | 5.11 µM (active) |
| O=C(O)CC(O)C(=O)O (configuration not stated) | 12.9 µM (active) |
| CCCCCCc1ccc(O)cc1O | 4.91 µM (active) |
| Nc1ccc(Nc2ccccc2)cc1 | 6.51 µM (active) |
| Cc1ccc(N)cc1O | 7.57 µM (active) |
| CNS(=O)(=O)c1cc(C(=O)N2CCC(CCN3C4CCC3CC(n3c(C)nc5ccccc53)C4)(c3cccc(F)c3)CC2)c(Cl)cc1F (configuration not stated) | 6.01 µM (active) |
| O=C(OC[C@H]1O[C@@H](OC(=O)c2cc(O)c(O)c(OC(=O)c3cc(O)c(O)c(O)c3)c2)[C@H](OC(=O)c2cc(O)c(O)c(OC(=O)c3cc(O)c(O)c(O)c3)c2)[C@@H](OC(=O)c2cc(O)c(O)c(OC(=O)c3cc(O)c(O)c(O)c3)c2)[C@@H]1OC(=O)c1cc(O)c(O)c(OC(=O)c2cc(O)c(O)c(O)c2)c1)c1cc(O)c(O)c(OC(=O)c2cc(O)c(O)c(O)c2)c1 | 2.34 µM (active) |
| On1ccccc1=S | 5.15 µM (active) |
| COc1ccc(-n2nc(C(F)F)cc2-c2ccc(S(C)=O)cc2)cc1 (configuration not stated) | 0.967 µM (active) |

Biological target: human Acid Phosphatase 1 (ACP1), ACP1 (gene 52) (UniProt P24666)
Sequence (P24666 whole entry, looked up): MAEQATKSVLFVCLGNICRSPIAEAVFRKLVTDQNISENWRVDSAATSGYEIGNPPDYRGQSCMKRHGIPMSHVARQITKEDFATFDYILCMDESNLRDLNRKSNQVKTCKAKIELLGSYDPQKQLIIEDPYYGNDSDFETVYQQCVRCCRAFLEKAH
Assay: NVS_ENZ_hACP1: NovaScreen (NVS) Enzymatic Assay for human Acid Phosphatase 1 (ACP1) (AID 2283136)
Summary of the method: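 Cell-free fluorescence read-out of phosphatase activity, substrate and product separated by mobility shift, taken 1.5 h after compound addition; protein produced in Sf9. Single 25 uM duplicate screen, followed by concentration series for actives, scored as signal loss relative to DMSO.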

| SMILES | outcome |
| --- | --- |
| CC(C)c1cccc(C(C)C)c1N1C(=O)c2ccc(O)cc2C1=O | inactive |
| O=C(O)c1cc(N=Nc2ccc(S(=O)(=O)Nc3ccccn3)cc2)ccc1O | inactive |
| Cc1ccc(N)cc1O | inactive |

Biological target: human Caspase 5 (CASP5), CASP5 (gene 838) (UniProt P51878)
Sequence (P51878 whole entry, looked up): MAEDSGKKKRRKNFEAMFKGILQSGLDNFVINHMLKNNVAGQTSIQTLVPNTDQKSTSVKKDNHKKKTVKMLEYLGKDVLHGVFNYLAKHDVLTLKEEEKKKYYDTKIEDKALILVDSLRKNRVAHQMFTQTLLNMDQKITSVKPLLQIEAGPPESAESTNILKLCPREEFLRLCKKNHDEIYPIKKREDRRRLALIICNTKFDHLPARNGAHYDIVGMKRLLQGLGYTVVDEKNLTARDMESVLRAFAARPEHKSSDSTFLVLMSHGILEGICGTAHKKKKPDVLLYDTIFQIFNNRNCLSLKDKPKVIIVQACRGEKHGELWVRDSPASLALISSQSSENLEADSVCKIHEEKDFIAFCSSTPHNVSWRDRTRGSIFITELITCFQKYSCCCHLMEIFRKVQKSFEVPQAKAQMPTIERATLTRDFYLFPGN
Assay: NVS_ENZ_hCASP5: NovaScreen (NVS) Enzymatic Assay for human Caspase 5 (CASP5) (AID 2283137)
Summary of the method: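 Chemicals were first tested in duplicate at 25 uM against recombinant caspase 5 from E. coli. Activity was read by fluorescence intensity 2 hours after dosing. Those passing a preset inhibition threshold were retested in singleton concentration-response up to 50 uM.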

| SMILES | AC50 | outcome |
| --- | --- | --- |
| CCOc1cccc(-n2cc(C(=O)N3CCN(c4cc(C(=O)O)c5ccccc5c4)CC3)nc2-c2ccc(C)cc2)c1 | 18.3 µM (active) |  |
| Nc1ccc(Nc2ccccc2)cc1 |  | inactive |
| O=C(OC[C@H]1O[C@@H](OC(=O)c2cc(O)c(O)c(OC(=O)c3cc(O)c(O)c(O)c3)c2)[C@H](OC(=O)c2cc(O)c(O)c(OC(=O)c3cc(O)c(O)c(O)c3)c2)[C@@H](OC(=O)c2cc(O)c(O)c(OC(=O)c3cc(O)c(O)c(O)c3)c2)[C@@H]1OC(=O)c1cc(O)c(O)c(OC(=O)c2cc(O)c(O)c(O)c2)c1)c1cc(O)c(O)c(OC(=O)c2cc(O)c(O)c(O)c2)c1 | 0.136 µM (active) |  |
